Laboratory results as given in PubChem BioAssay AID1159580 (chemical genetic matrix, 2015).
In all, about 5,500 compounds went through this assay and about 2,000 (36%) were called active. About 18% were inconclusive and are not listed. Cut-off read from the data, not from the text of the source: active = normalized growth mostly below about 0.91 (no sharp cut-off); inconclusive = no clear call, values can overlap the other calls; inactive = mostly above about 0.92. The list shows a part of the results.

Test: chemical genetic growth profiling, strain panel (AID 1159580);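 note: tested at 20 µM; growth read once vehicle control cultures reached saturation at 30 °C; 1 = growth at the plate median or of vehicle wells; lower values mean less growth of the strain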
Settings: S. cerevisiae deletion strains, growth OD

Measured: normalized growth

Cc1ccc2nc(-c3ccc4c(c3)OCCO4)cn2c1
inactive: locus YAR019C, strain CDC15, stronger effect = lower value 0.981 | locus YBL105C, strain PKC1, stronger effect = lower value 0.98 | locus YBR135W, strain CKS1, stronger effect = lower value 0.984 | locus YBR136W, strain MEC1, stronger effect = lower value 0.983 | locus YBR160W, strain CDC28, stronger effect = lower value 0.978 | locus YDL017W, strain CDC7, stronger effect = lower value 0.985 | locus YDL028C, strain MPS1, stronger effect = lower value 0.984 | locus YDL101C, strain DUN1, stronger effect = lower value 0.988 | locus YDL108W, strain KIN28, stronger effect = lower value 0.982 | locus YDL132W, strain cdc53, stronger effect = lower value 0.982 | locus YDL214C, strain PRR2, stronger effect = lower value 0.958 | locus YDR052C, strain DBF4, stronger effect = lower value 0.988 | locus YDR054C, strain cdc34, stronger effect = lower value 0.97 | locus YDR226W, strain ADK1, stronger effect = lower value 0.99 | locus YDR477W, strain SNF1, stronger effect = lower value 0.967 | locus YER123W, strain YCK3, stronger effect = lower value 0.941 | locus YER133W, strain GLC7, stronger effect = lower value 0.966 | locus YFL009W, strain cdc4, stronger effect = lower value 0.981 | locus YFL029C, strain CAK1, stronger effect = lower value 0.974 | locus YFR003C, strain YPI1, stronger effect = lower value 0.983 | locus YFR019W, strain FAB1, stronger effect = lower value 0.963 | locus YFR028C, strain CDC14, stronger effect = lower value 0.976 | locus YGR040W, strain KSS1, stronger effect = lower value 0.953 | locus YGR052W, strain FMP48, stronger effect = lower value 1.04 | locus YGR092W, strain DBF2, stronger effect = lower value 0.929 | locus YHR030C, strain SLT2, stronger effect = lower value 0.986 | locus YHR079C, strain IRE1, stronger effect = lower value 0.966 | locus YHR082C, strain KSP1, stronger effect = lower value 1.01 | locus YHR205W, strain SCH9, stronger effect = lower value 0.956 | locus YIL147C, strain SLN1, stronger effect = lower value 0.983 | locus YJL095W, strain BCK1, stronger effect = lower value 0.984 | locus YJL128C, strain PBS2, stronger effect = lower value 0.969 | locus YJL157C, strain FAR1, stronger effect = lower value 0.944 | locus YJR016C, strain ILV3, stronger effect = lower value 0.983 | locus YJR066W, strain TOR1 (second series), stronger effect = lower value 0.911 | locus YJR066W, strain TOR1, stronger effect = lower value 1 | locus YKL048C, strain ELM1, stronger effect = lower value 0.959 | locus YKL067W, strain YNK1, stronger effect = lower value 0.967 | locus YKL101W, strain HSL1, stronger effect = lower value 0.951 | locus YKL193C, strain SDS22, stronger effect = lower value 0.983 | locus YKL203C, strain TOR2, stronger effect = lower value 1.01 | locus YLR113W, strain HOG1, stronger effect = lower value 0.899 | locus YLR133W, strain CKI1, stronger effect = lower value 0.956 | locus YLR403W, strain SFP1, stronger effect = lower value 0.947 | locus YML070W, strain DAK1, stronger effect = lower value 0.938 | locus YMR001C, strain CDC5, stronger effect = lower value 0.987 | locus YMR205C, strain PFK2 (second series), stronger effect = lower value 0.97 | locus YMR277W, strain FCP1, stronger effect = lower value 0.982 | locus YNL006W, strain LST8, stronger effect = lower value 0.989 | locus YNL020C, strain ARK1, stronger effect = lower value 0.961 | locus YNL161W, strain CBK1, stronger effect = lower value 0.974 | locus YNL183C, strain NPR1, stronger effect = lower value 0.996 | locus YNL207W, strain RIO2, stronger effect = lower value 0.978 | locus YNL222W, strain SSU72, stronger effect = lower value 0.979 | locus YNL307C, strain MCK1 (second series), stronger effect = lower value 0.94 | locus YOL078W, strain AVO1, stronger effect = lower value 0.98 | locus YOL136C, strain PFK27, stronger effect = lower value 0.929 | locus YOR061W, strain CKA2, stronger effect = lower value 0.966 | locus YOR119C, strain RIO1, stronger effect = lower value 0.997 | locus YOR231W, strain MKK1, stronger effect = lower value 0.932 | locus YOR329C, strain SCD5, stronger effect = lower value 0.985 | locus YPL031C, strain PHO85, stronger effect = lower value 0.958 | locus YPL153C, strain RAD53, stronger effect = lower value 0.947 | locus YPL204W, strain HRR25, stronger effect = lower value 0.935 | locus YPL209C, strain IPL1, stronger effect = lower value 0.978 | locus YPL256C, strain CLN2, stronger effect = lower value 0.923 | locus YPR025C, strain CCL1, stronger effect = lower value 0.981 | locus YPR106W, strain ISR1, stronger effect = lower value 0.973 | locus YPR111W, strain DBF20, stronger effect = lower value 0.965 | strain NNK1, stronger effect = lower value 0.975 | strain TSCII, stronger effect = lower value 0.986
